According to the supplement of paper PMC11732987, “Enantioselective OTUD7B fragment discovery through chemoproteomics screening and high-throughput optimisation” (Communications Chemistry, 2025):
Unmarked numbers belong to inactive results.

How the values were obtained:
Assay in all cases: log2 ratio of Biotin-Ahx-Ub-VS probe labelling (fragment/DMSO); higher = less target engagement (more negative = stronger competition), active = hit call of the paper (q ≤ 0.05, log2 ratio ≤ -1)
Settings in all cases: compound concentration: 200 uM; treatment time: 3 h
[1] = target: T1, ALG13 (UniProt Q9NP73)
T1 sequence (whole entry): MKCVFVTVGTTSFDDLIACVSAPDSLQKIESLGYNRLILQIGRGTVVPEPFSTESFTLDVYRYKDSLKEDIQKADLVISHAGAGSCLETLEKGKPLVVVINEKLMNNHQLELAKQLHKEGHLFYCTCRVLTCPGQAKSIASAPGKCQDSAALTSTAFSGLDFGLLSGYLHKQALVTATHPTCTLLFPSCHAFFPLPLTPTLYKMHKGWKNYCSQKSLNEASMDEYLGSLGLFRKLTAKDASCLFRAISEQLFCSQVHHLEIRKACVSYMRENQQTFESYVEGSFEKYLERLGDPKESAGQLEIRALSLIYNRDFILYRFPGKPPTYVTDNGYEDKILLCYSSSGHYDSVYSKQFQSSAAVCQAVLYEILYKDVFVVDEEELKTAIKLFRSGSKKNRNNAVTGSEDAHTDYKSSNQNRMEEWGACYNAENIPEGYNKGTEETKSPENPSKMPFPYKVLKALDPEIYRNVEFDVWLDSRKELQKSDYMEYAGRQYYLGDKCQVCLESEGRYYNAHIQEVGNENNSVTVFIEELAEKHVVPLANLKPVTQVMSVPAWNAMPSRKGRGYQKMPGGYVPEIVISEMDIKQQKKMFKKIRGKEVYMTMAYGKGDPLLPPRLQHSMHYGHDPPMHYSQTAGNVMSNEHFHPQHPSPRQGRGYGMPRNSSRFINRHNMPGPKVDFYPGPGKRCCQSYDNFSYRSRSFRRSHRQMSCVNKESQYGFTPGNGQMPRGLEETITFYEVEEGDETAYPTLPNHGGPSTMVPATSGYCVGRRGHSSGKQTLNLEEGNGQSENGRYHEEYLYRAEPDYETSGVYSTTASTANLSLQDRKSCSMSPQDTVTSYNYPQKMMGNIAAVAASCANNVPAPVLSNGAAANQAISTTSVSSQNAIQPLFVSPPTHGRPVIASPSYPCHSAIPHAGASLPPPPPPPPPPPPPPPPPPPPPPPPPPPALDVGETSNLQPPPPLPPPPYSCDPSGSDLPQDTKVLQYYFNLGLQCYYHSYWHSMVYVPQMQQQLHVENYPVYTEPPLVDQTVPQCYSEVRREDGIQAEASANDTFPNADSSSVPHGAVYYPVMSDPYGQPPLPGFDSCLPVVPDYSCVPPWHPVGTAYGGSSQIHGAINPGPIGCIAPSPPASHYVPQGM
Summary of the method: (§1)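 Each value is an average log2 ratio of fragment to vehicle, tested by unpaired t-test. The underlying Spectronaut label-free quantities were global-median-normalised, and only proteins with ≥2 unique peptides were included. Triplicate HEK293T lysate samples (495 µg) were exposed to fragment at 200 µM or vehicle for 3 h, then to Biotin-Ahx-Ub-VS at 0.5 µM final for 1 h, before NeutrAvidin enrichment of labelled DUBs, LysC and trypsin digestion, and diaPASEF LC-MS/MS.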

[2] = target: ATXN3 (UniProt P54252)
ATXN3, sequence (P54252 whole entry): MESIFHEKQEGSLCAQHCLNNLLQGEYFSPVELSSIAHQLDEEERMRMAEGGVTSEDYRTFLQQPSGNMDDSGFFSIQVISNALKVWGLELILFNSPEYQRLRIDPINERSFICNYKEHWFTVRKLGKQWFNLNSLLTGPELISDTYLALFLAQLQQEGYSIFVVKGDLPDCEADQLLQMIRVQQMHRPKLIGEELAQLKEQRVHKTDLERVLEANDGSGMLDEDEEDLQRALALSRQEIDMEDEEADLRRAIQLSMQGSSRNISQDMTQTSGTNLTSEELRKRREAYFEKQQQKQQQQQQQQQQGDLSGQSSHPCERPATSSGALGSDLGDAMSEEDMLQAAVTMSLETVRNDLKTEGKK
Summary of the method: as §1

[3] = target: T2, BAP1 (UniProt Q92560)
T2 sequence (whole entry): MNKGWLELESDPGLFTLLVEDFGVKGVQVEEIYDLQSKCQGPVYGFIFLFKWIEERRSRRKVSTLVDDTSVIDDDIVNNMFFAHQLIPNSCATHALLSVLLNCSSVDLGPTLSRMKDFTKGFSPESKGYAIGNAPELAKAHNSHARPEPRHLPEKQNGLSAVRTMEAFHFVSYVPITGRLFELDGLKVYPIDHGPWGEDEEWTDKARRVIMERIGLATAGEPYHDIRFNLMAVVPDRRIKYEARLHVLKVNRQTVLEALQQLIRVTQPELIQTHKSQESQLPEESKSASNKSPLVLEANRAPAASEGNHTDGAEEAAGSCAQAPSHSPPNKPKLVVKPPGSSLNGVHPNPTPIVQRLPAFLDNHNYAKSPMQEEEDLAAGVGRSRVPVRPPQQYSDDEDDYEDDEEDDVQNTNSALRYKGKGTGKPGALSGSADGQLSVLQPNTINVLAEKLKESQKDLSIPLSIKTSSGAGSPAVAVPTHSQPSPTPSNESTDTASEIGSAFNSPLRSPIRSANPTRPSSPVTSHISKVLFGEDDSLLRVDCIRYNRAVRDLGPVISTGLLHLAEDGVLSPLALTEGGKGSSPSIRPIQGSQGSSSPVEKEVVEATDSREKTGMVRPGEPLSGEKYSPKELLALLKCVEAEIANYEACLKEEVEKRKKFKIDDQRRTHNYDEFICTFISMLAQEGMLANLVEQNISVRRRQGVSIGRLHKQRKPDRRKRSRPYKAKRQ
Summary of the method: as §1

[4] = target: EIF3F (UniProt O00303)
EIF3F, sequence (O00303 whole entry): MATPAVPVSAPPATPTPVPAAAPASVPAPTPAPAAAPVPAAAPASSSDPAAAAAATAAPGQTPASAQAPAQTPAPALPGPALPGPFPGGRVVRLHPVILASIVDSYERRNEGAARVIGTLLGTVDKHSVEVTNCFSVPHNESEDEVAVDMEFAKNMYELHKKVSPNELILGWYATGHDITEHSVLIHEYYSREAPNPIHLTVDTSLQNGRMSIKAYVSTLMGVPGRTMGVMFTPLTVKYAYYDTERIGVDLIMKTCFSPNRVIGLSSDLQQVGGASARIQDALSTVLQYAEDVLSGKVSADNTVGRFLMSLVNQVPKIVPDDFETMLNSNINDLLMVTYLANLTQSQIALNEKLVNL
Summary of the method: as §1

[5] = target: EIF3H (UniProt O15372)
EIF3H, sequence (O15372 whole entry): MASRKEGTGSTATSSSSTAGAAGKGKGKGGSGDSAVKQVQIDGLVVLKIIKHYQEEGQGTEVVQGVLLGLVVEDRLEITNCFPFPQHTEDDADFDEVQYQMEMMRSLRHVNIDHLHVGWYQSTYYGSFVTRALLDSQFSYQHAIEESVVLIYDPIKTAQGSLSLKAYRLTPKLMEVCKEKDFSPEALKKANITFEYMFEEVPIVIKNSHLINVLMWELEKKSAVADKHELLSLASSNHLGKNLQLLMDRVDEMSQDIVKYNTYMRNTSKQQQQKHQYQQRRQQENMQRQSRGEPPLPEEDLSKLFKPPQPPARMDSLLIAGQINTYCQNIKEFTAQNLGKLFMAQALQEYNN
Summary of the method: as §1

[6] = target: T3, FAM105A (UniProt Q9NUU6)
T3 sequence (whole entry): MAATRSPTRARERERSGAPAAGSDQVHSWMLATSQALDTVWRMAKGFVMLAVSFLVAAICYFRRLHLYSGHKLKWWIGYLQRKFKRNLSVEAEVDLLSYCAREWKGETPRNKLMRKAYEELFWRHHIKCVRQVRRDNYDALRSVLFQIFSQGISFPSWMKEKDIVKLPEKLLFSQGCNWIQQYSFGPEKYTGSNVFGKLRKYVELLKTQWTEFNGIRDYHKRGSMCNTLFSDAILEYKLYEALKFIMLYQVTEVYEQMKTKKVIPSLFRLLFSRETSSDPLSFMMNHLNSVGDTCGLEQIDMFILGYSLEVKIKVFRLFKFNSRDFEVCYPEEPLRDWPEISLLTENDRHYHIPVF
Summary of the method: as §1

[7] = target: OTUB1 (UniProt Q96FW1)
OTUB1, sequence (Q96FW1 whole entry): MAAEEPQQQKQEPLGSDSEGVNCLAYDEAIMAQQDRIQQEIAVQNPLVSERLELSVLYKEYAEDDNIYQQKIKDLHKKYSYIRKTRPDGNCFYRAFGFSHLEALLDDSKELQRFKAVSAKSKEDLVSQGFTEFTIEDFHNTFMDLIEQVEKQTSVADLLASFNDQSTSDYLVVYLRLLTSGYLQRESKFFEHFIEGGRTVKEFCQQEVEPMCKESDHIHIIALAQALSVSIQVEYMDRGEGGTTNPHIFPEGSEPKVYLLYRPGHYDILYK
Summary of the method: as §1

[8] = target: T4, OTUD4 (UniProt Q01804)
T4 sequence (whole entry): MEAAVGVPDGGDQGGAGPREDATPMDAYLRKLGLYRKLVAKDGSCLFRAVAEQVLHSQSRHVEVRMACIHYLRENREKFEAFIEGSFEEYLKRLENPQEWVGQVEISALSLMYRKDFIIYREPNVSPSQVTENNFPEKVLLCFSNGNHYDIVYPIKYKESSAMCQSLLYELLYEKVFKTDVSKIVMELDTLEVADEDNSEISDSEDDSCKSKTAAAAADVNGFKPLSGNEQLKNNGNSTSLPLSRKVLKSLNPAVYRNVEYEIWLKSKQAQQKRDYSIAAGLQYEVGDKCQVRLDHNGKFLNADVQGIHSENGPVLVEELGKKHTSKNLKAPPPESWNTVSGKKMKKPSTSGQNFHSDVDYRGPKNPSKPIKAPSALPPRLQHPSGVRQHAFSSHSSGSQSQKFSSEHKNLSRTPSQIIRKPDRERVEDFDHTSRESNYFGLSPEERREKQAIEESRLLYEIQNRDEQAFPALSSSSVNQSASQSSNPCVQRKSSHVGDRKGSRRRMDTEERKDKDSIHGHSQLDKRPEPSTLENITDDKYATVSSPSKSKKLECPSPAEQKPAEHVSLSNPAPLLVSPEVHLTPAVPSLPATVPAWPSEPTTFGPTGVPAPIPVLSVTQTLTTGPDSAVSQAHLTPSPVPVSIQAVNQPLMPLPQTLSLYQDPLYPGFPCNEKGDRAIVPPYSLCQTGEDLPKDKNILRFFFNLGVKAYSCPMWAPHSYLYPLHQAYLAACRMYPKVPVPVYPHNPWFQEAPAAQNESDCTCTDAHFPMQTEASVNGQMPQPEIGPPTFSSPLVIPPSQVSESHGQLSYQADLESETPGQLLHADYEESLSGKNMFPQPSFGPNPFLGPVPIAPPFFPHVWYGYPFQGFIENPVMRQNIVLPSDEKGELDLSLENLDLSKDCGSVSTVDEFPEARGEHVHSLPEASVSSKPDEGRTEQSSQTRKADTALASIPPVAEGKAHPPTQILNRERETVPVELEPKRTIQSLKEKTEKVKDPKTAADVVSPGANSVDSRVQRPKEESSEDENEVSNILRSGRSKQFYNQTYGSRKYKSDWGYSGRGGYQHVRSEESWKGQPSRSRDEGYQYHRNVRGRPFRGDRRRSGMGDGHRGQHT
Summary of the method: as §1

[9] = target: T5, OTUD5 (UniProt Q96G74)
T5 sequence (whole entry): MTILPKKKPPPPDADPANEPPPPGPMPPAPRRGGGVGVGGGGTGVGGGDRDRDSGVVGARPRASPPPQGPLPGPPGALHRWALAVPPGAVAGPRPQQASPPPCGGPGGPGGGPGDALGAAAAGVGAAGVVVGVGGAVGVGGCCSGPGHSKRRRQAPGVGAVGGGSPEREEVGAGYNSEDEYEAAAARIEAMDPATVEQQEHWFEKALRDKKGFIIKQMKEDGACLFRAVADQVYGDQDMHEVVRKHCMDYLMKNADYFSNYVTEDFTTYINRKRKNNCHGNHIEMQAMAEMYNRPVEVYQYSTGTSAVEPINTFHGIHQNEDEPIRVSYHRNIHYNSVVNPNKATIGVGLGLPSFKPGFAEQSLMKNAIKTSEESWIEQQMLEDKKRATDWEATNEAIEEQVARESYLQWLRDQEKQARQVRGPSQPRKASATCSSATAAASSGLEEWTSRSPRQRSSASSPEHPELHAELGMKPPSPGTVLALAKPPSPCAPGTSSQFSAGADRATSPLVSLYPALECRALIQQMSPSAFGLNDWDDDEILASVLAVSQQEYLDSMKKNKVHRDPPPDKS
Summary of the method: as §1

In the case of O=C(CCl)Nc1ccc(F)cc1F, the “log2 ratio of Biotin-Ahx-Ub-VS probe labelling” value (“log2 ratio” for short) [1] was 0.182, the “log2 ratio” value [2] was -0.351 and the “log2 ratio” value [3] was -2.82 (active). For the same compound, the “log2 ratio” value [4] was -0.155, the “log2 ratio” value [5] was 0.108 and the “log2 ratio” value [6] was 0.102. For the same compound, the “log2 ratio” value [7] was -0.293, the “log2 ratio” value [8] was -0.268 and the “log2 ratio” value [9] was -0.5.
